This is an account of results in PubChem BioAssay AID1456 (Vanderbilt High Throughput Screening Facility, 2008).

Among all 190,000 compounds or so, about 4,100 (2.2%) were called active. The full list was thinned out, with actives kept by preference. Values without a mark were called inactive.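 Rule for the calls: active = thallium flux slope and its plate-corrected score both differing from the plate sample mean at a set confidence after two filtering rounds, in either direction; inactive = the rest.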

The target in the assay is Solute carrier family 12 member 5 (Homo sapiens) (UniProt Q9H2X9). As to the kind of experiment: KCC2 cotransporter modulators, thallium flux, primary screen, cell-based, HEK293 KCC2, FluoZin-2 fluorescence, MLSMR (AID 1456).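 Note: slope of fluorescence scaled to starting intensity during 10 to 20 s after thallium.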 As to conditions: KCC2 cells, thallium flux FluoZin-2 fluorescence; at 10 µM.
Solute carrier family 12 member 5 (Homo sapiens), sequence (Q9H2X9 whole entry, looked up): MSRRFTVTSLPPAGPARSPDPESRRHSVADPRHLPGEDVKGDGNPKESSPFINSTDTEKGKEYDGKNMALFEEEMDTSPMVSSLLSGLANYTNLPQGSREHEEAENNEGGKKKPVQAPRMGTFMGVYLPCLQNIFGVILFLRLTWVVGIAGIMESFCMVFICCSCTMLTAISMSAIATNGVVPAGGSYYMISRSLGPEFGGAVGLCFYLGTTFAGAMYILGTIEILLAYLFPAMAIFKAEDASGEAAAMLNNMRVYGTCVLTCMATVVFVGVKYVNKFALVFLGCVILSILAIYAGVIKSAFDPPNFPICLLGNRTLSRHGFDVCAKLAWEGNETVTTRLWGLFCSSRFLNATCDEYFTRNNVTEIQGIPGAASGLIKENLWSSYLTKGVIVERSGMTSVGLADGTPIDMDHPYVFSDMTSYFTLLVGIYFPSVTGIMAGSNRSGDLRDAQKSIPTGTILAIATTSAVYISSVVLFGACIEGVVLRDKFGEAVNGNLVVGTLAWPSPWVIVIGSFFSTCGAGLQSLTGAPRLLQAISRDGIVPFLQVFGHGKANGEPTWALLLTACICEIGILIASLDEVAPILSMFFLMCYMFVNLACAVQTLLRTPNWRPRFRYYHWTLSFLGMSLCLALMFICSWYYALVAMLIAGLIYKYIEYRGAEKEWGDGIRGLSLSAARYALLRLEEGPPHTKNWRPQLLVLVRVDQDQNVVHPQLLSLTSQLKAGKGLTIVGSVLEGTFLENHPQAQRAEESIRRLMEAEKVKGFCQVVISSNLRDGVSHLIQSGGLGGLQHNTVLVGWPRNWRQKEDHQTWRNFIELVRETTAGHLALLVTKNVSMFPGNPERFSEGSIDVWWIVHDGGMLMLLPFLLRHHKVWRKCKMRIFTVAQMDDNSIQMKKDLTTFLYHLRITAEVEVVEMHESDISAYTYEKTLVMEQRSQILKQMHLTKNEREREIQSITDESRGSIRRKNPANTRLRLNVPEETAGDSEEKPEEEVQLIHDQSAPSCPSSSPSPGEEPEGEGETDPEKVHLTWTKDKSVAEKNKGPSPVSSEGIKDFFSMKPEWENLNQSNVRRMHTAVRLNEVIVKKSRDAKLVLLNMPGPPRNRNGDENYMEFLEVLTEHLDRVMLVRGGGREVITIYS
For `O=C(O)CC1(CC(=O)Nc2cccc(C(F)(F)F)c2)CCCC1`, the B-score of Tl+ flux slope (higher = more flux/activation; lower = inhibition) is -1.45. Regarding `N#Cc1ccc(C(=O)Nc2cccc3cccnc23)c(F)c1`, the B-score of Tl+ flux slope (higher = more flux/activation; lower = inhibition) was 0.429. The same measure for `Cc1nc2ccccc2n1CC(=O)N/N=C/c1cccs1`: 0.629. With `C=CCn1c(SCc2csc(C)n2)nc2scc(-c3ccc(C)o3)c2c1=O`, the B-score of Tl+ flux slope (higher = more flux/activation; lower = inhibition) was 0.11. For `O=C(Nc1ccncc1)c1cc2ccccc2o1`, the B-score of Tl+ flux slope (higher = more flux/activation; lower = inhibition) is 2.22. Regarding `C=CCC(Nc1ccccc1)c1cccc(OC)c1OC` (stereo not given), the B-score of Tl+ flux slope (higher = more flux/activation; lower = inhibition) was -1.46.

Regarding `Cc1ccc(N2C(=O)CN=C2Nc2nc(C)cc(C)n2)cc1`, the B-score of Tl+ flux slope (higher = more flux/activation; lower = inhibition) is 0.73.

Regarding `CC(C)N1C(=O)C2C(C(=O)NC3CCCCC3)C3C=CC2(O3)C1C(=O)NC1CCCC1` (stereo not given), the B-score of Tl+ flux slope (higher = more flux/activation; lower = inhibition) was -0.424. The same measure for `COc1ccc2[nH]c(=O)c(CNc3ccc(C)c(C)c3)cc2c1`: 0.158; for `O=C(CSc1cccc2cccnc12)N/N=C/c1cccnc1`: 30.2 (active); for `CCC(C)NC(=O)C1c2ccccc2Oc2ccccc21` (stereo not given): 0.329. The same measure for `Cc1nnc2n1N=C(c1ccc3c(c1)NC(=O)CO3)CS2`: -0.931.

Consider `Nc1ccc(N=Nc2ccccc2Cl)c(N)n1`, for which the B-score of Tl+ flux slope (higher = more flux/activation; lower = inhibition) is -0.811. The same measure for `CCOC(=O)C1CCN(C(=O)Nc2cccc(OC)c2)CC1`: 0.26. The same measure for `CCOC(=O)Cc1cc(=O)[nH]c(/N=C(\N)Nc2ccc(OC)cc2)n1`: -0.288; for `Cc1cc(C)c2cc(CN(Cc3cccs3)Cc3nnnn3CC3CCCO3)c(=O)[nH]c2c1` (stereo not given): -3.73 (active); for `COc1ccc(NC(=O)C(C)SCc2ccccc2)cc1` (stereo not given): -0.536. The same measure for `CC(=O)N1CCC(N(C(=O)Nc2ccc(Cl)cc2)C(C)C)CC1`: 0.402. For the compound `O=C1COc2ccc(C(=O)COC(=O)c3cccnc3Cl)cc2N1`, the B-score of Tl+ flux slope (higher = more flux/activation; lower = inhibition) is -0.384. `c1ccc(C2c3[nH]c4ccccc4c3CCN2Cc2cccn2-c2cccnc2)nc1` (stereo not given): the B-score of Tl+ flux slope (higher = more flux/activation; lower = inhibition) is -1.15. In the case of `COc1ccc(NC(=O)N2CCC(Cc3ccccc3)CC2)cc1`, the B-score of Tl+ flux slope (higher = more flux/activation; lower = inhibition) is -5.5 (active). As for `Cn1cc(CCC(=O)NCc2ccc3c(c2)OCO3)c2ccccc21`, the figure is -1.1; as for `COc1ccc2c(CN3CCN(S(=O)(=O)c4cccs4)CC3)cc(=O)oc2c1`, -3.36.

On to `Cn1nccc1NC(=O)Nc1ccc(OC(F)(F)F)cc1`, for which the B-score of Tl+ flux slope (higher = more flux/activation; lower = inhibition) was -0.213. Regarding `O=C(CCl)N(Cc1cccc([N+](=O)[O-])c1)c1cccc(Cl)c1`, the B-score of Tl+ flux slope (higher = more flux/activation; lower = inhibition) is -0.452. With `CC(=O)Nc1ccc(OCC(=O)NCc2ccc(C)cc2)cc1`, the B-score of Tl+ flux slope (higher = more flux/activation; lower = inhibition) was -0.00613. As for `CC(C)N1CCC(=NNc2ccc([N+](=O)[O-])cc2S(=O)(=O)N2CCOCC2)CC1`, the figure is 0.0282; as for `COc1ccccc1-n1cnc2cc(C(=O)NCC3CCCO3)ccc21` (stereo not given), 0.84. `O=C(Nc1ccc2ccccc2c1)/C(=C\c1ccc2c(c1)OCO2)NC(=O)c1ccco1`: the B-score of Tl+ flux slope (higher = more flux/activation; lower = inhibition) was 0.0996. On to `CSC1=N/C(=C\c2ccc3c(c2)OCO3)C(=O)S1`, for which the B-score of Tl+ flux slope (higher = more flux/activation; lower = inhibition) is -0.302.

As for `CCOC(=O)c1ccccc1N1C(=O)C2Sc3[nH]c(=O)sc3C(/C=C/c3ccccc3)C2C1=O` (stereo not given), the B-score of Tl+ flux slope (higher = more flux/activation; lower = inhibition) is -6.82 (active). The same measure for `CCO[C@H]1OC(C(=O)N2CCN(Cc3ccccc3)CC2)=C[C@@H](c2cn(C(C)=O)c3ccccc23)[C@@H]1CCCO`: -0.421. As for `COc1ccc2c(c1)c1ncn(Cc3ccccn3)c(=O)c1n2C`, the figure is -0.189; as for `COCCCNC(=O)CSc1nc2ccc(N3CCOCC3)cc2c(=O)n1CCc1ccccc1`, 2.34; as for `CC(Nc1nc(N2CCOCC2)nc2ccccc12)c1ccccc1` (stereo not given), -0.0767. As for `CC(C)C[C@H](CO)Nc1nc(N(C)c2cccc(Cl)c2)c2ncn(C(C)C)c2n1`, the figure is -0.662; as for `CCCCn1c(SCC(=O)NCC2CCCO2)nc2ccc(N3CCOCC3)cc2c1=O` (stereo not given), 7.18 (active). With `O=C(CSc1nnc(SCc2ccc(F)cc2)s1)Nc1ccc(C(=O)O)cc1`, the B-score of Tl+ flux slope (higher = more flux/activation; lower = inhibition) is -2.12. `O=[N+]([O-])c1ccccc1/C=N/n1c(COc2ccccc2)n[nH]c1=S`: the B-score of Tl+ flux slope (higher = more flux/activation; lower = inhibition) is 24.3 (active). The same measure for `COc1ccc(-c2cn(-c3ccc(OC)cc3)c(=S)[nH]2)cc1`: 8.53 (active); for `O=C(CN1CCCC1)N1CCN(c2ccccc2)CC1`: 0.962.

Regarding `COc1ccc(S(=O)(=O)Nc2cccnc2)c(Cl)c1Cl`, the B-score of Tl+ flux slope (higher = more flux/activation; lower = inhibition) was 0.54.

As for `CCn1c(SCC(=O)N/N=C/c2ccncc2)nc2ccccc21`, the B-score of Tl+ flux slope (higher = more flux/activation; lower = inhibition) is -0.7. As for `O=C(CCc1ccccc1)NCc1cccnc1`, the figure is 0.123. `Cc1ccccc1NC(=S)NNC(=O)c1cccc(Br)c1`: the B-score of Tl+ flux slope (higher = more flux/activation; lower = inhibition) was 11.3 (active). Turning to `CC1(C)CC(CNCCC(c2ccc(F)cc2)c2ccco2)CCO1` (stereo not given), the B-score of Tl+ flux slope (higher = more flux/activation; lower = inhibition) is -2.25. As for `O=c1oc2ccccc2cc1-c1cn(-c2ccccc2)c(=S)[nH]1`, the figure is 7.21 (active); as for `Cc1cc(C)nc(SCC(=O)N(C)C)n1`, -0.609. As for `N#Cc1nc(-c2ccc(OCc3ccccc3)cc2)oc1NCCCN1CCOCC1`, the figure is 0.37. `COc1cccc(Nc2nnc(SCC(=O)N3CC(=O)Nc4ccccc43)s2)c1`: the B-score of Tl+ flux slope (higher = more flux/activation; lower = inhibition) was -0.459.
